Screening data: PubChem BioAssay, several laboratories
Shown are actives, neighbours in structure and some others; about 21% of the full set was active somewhere.
CYP2C9 activ = CYP2C9 (human) activation; recombinant CYP2C9, luciferin-H conversion, luminescence; hits give high values; factor 1 = untreated enzyme, 0 = blocked; activation factor at 5 µM; hit rate 1.4% among 96,000; AID 1024;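 active = activation factor of 2 or more for CYP2C9 at a 5 µM dose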;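 also: 0 = sulfaphenazole-blocked wells and 1 = vehicle-only wells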
CYP2C19 inh = human CYP2C19 inhibition; hit rate 21% among 96,000; P33261; inhibition, % at 5 µM; CYP2C19 Supersomes, luciferin-H EGE luminescence, 30 min;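 active = CYP2C19 inhibition above a set limit at 5 µM in the primary screen, cut at about 50% in these data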;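 also: plate controls were negative control wells for no effect and 2.5 mM tranylcypromine positive control for full effect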
Target sequence (P33261 whole entry, looked up): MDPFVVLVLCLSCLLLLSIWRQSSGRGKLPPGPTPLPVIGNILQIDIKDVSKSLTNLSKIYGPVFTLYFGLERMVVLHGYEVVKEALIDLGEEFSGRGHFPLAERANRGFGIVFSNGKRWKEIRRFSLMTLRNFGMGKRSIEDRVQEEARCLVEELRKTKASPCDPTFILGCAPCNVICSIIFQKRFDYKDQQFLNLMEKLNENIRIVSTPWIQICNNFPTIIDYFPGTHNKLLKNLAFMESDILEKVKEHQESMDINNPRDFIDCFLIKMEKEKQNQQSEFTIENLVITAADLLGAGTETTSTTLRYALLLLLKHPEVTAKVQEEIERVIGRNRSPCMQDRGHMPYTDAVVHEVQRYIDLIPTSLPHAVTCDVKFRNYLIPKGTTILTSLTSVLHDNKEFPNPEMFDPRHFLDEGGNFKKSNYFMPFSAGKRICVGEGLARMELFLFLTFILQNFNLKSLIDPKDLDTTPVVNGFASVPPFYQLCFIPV
MRP1 act = activates MRP-1; H69AR cells + doxorubicin, viability rescue, CellTiter-Glo; viability increase, % at 10 µM; hit rate 0.61% among 140,000; AID 799;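 active = viability gain under doxorubicin at or above a set limit, the compound median plus 3 SD, cut at about 4.7% in these data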;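 also: MRP-1 overexpressing cells given doxorubicin 25 µM after compound pretreatment; 18-22 h compound pretreatment then 72 h with doxorubicin before readout; 0% = doxorubicin-only wells and 100% = vehicle-treated cells without doxorubicin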
CYP2C19 act = activators of human cytochrome P450 2C19; 96,000 tested, under 10 active; recombinant CYP2C19, luciferin-H EGE luminescence; hits give high values; 0 = fully inhibited enzyme, 1 = untreated enzyme; P33261; activation factor at 5 µM;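 active = activation factor of at least 2 at 5 µM in the primary screen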;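 also: 0 = wells with 2.5 mM tranylcypromine and 1 = vehicle-only wells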
CYP2C9 inh = human CYP2C9 inhibition. CYP2C9 Supersomes, luciferin-H conversion, luminescence. inhibition, % at 5 µM. P11712. hit rate 20% among 96,000;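 active = blocking of liver enzyme CYP2C9 beyond about 50% at 5 µM, limit read from the data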
MRP reversal = reverses drug resistance mediated by MRP | hit rate 0.04% among 85,000 | H69AR cells + 2 uM doxorubicin, CellTiter-Glo, 72 h | AID 602 | differential viability (reversal), % at 10 µM;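 active = viability drop by adding the cancer drug above about 55%, with treated viability meeting a 40% cutoff, limit read from the data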;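 also: viability without doxorubicin minus viability with 2 µM doxorubicin for each compound; larger differential means the compound sensitizes cells more to doxorubicin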
* marks the source's active call; other numbers are inactive results; · = not tested or not shown.

SMILES | CYP2C9 activ | CYP2C19 inh | MRP1 act | CYP2C19 act | CYP2C9 inh | MRP reversal
COc1ccc(C2CC23N=C(c2ccccc2)OC3=O)cc1 (configuration not stated) | · | · | -3.0 | · | · | ·
COc1ccc(CCNC(=O)Cn2cnc3c(cnn3-c3ccccc3Cl)c2=O)cc1OC | 1 | 14.5 | -0.2 | 0.9 | 3.8 | 9.4
O=C(NCCc1c[nH]c2ccccc12)C(F)(F)F | 1 | 29.5 | -3.6 | 0.7 | 2.7 | -7.0
CC1=C/C(=N\Nc2ccccc2[N+](=O)[O-])CC(C)(C)C1 | · | · | -2.3 | · | · | ·
CCCCNC(=O)OCCNC(=O)NC | 1 | 3.1 | -0.9 | 1 | 4.8 | 5.8
Cc1ccccc1Cn1c(=O)n(CCC(=O)NCc2ccc3c(c2)OCO3)c(=O)c2ccccc21 | 0.7 | 32.2 | -4.3 | 0.7 | 33.9 | 7.1
COc1cc(-n2c(=O)c3ccccc3n(Cc3cc(=O)n4ccccc4n3)c2=O)cc(OC)c1OC | · | · | -0.1 | · | · | ·
CC1=C2C(CCS2(=O)=O)CC2(C1)C(=O)OC(C)(C)OC2=O (configuration not stated) | 1 | 81.9* | -0.1 | 0.2 | 2.6 | 7.0
COC(=O)c1nn(-c2ccccc2)c(=O)cc1Oc1ccc(Cl)cc1 | 0.9 | 24.5 | -0.1 | 0.8 | 7.8 | ·
Cc1ccccc1OCC(=O)N(Cc1nc(-c2ccccc2)no1)C(C)C | 0.6 | 57.3* | -0.4 | 0.4 | 39.8 | 7.2
Cc1ccc2c(Cl)c(C(=O)NCc3cccnc3)sc2c1 | 0.6 | 43.8 | 0.0 | 0.6 | 38.4 | ·
O=C(c1cccnc1)N1CCN(Cc2cccc(Br)c2)CC1 | 0.7 | 94.3* | -0.5 | 0.1 | 27.1 | ·
Cc1nn(CC(=O)Nc2ccccc2)c(=O)c2ccccc12 | 0.6 | 73.0* | -2.6 | 0.3 | 38.3 | 3.2
Cc1ccc(C2C(C(=O)c3sc(C)nc3C)=C(O)C(=O)N2CCCN(C)C)o1 (configuration not stated) | 1.1 | -15.0 | · | 1.1 | -6.9 | 3.8
COc1ccc(NC(=O)C(=O)NNC(=O)c2cccs2)c(OC)c1 | 1 | 9.4 | -2.4 | 0.9 | 0.1 | ·
CC1(C)CC(=O)C2=C(C1)OC(N)=C(C#N)C21C(=O)N(Cc2ccccc2Cl)c2ccccc21 (configuration not stated) | 0.1 | 85.9* | -1.3 | 0.1 | 93.5* | 16.6
COc1ccc(NC(=O)COC(=O)c2cc(SC)ccc2Cl)c(OC)c1 | · | · | -2.6 | · | · | ·
Cc1ccccc1-c1nnc(SCC(=O)NC2CCCCC2)o1 | · | · | 1.1 | · | · | 24.9
CCOc1ccc(-n2c(=S)sc3c(=O)[nH]c(SCC(=O)N4CCC(C)CC4)nc32)cc1 | 0 | 17.3 | -0.4 | 0.8 | 97.1* | -4.1
COC(=O)c1sc(S(=O)(=O)Nc2ccc(Br)cc2)c(C(=O)OC)c1C | · | · | -1.6 | · | · | ·
Nc1nnnn1/N=C/c1cccc(OCc2ccccc2Cl)c1 | · | · | -0.2 | · | · | 1.5
O=C(CSc1nnc(-c2ccccc2)o1)NC1CCCCC1 | 0.5 | 83.2* | -1.6 | 0.2 | 47.7 | 12.7
CCn1c(SCc2nc3ccccc3[nH]2)nnc1-c1ccc(OC)cc1 | 0.7 | 81.9* | -1.8 | 0.2 | 26.7 | -0.3
CCOC(=O)c1sc2ncn(C(C)C(=O)OC)c(=O)c2c1C (configuration not stated) | 0.5 | 57.3* | 0.7 | 0.4 | 53.6* | 14.3
O=C(Cn1c(=O)oc2cc(S(=O)(=O)N3CCCC3)ccc21)NCc1ccccn1 | 0.6 | -13.8 | 5.3* | 1.1 | 42.3 | 1.6
SMILES | CYP2C9 activ | CYP2C19 inh | MRP1 act | CYP2C19 act | CYP2C9 inh | MRP reversal
C#CC(C)(CC)NC(=O)Cn1nnc(-c2ccc(S(C)(=O)=O)cc2)n1 (configuration not stated) | 0.8 | -0.2 | -1.8 | 1 | 17.1 | 14.5
Cc1csc(NC(=O)C2CCCN(S(=O)(=O)c3ccc(Br)s3)C2)n1 (configuration not stated) | 0.1 | 92.3* | 0.5 | 0.1 | 93.9* | -12.7
Cc1cc(NC(=O)Cn2c(=O)n(Cc3ccccc3)c(=O)c3ccccc32)no1 | 0.8 | 23.3 | -1.4 | 0.8 | 17.6 | ·
O=C(c1ccc(COc2ccccc2Cl)o1)N1CCCC1 | 0.5 | 30.3 | -1.0 | 0.7 | 46.1 | 17.7
Cc1[nH]c2ccc(F)cc2c1CCNC(=O)C1CCCCC1C(=O)OCC(F)(F)F (configuration not stated) | · | · | 0.2 | · | · | ·
CCOC(=O)c1c(C)[nH]c(C(=O)C(C)OC(=O)c2cccc(OCc3c(C)noc3C)c2)c1C (configuration not stated) | 0.1 | 78.6* | 0.1 | 0.2 | 89.7* | 0.6
COc1ccc(-c2nnn(CCc3nn[nH]n3)n2)cc1 | · | · | · | · | · | -1.6
O=C(CC1CCCC1)Nc1ccc2c(c1)CCC2 | 0.8 | 65.9* | 0.4 | 0.3 | 19.1 | -7.5
O=C1CCCc2ccccc2N1Cc1ccccc1Cl | 0.5 | 87.8* | -1.4 | 0.1 | 46.4 | ·
